Only some compounds are listed: those with a hit (about 2.4% of all), similar ones and a draw of the others.
Pol kappa inh: qHTS for Inhibitors of Polymerase Kappa; 0.53% of 400,000 active; DNA polymerase kappa (Homo sapiens), Q9UBT6; Potency, µM (series often up to 107 µM), inactives show at the top dose activity, negative = inhibition, most hits filed as inhibitors; purified Pol kappa, fluorescent DNA synthesis assay, 10 min; also: % is scaled to controls: 0 for no effect and ±100 for the full control effect
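50 nM final substrate added after 15 min RT preincubation of 10 nM Pol kappa with compound; fluorescence read at 0 and 10 min.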
POLH inh: qHTS for Inhibitors of Polymerase Eta; AID 588591, 2011; Potency, µM (series often up to 114 µM), without a hit: at the top dose activity change, negative = inhibition, actives largely listed as inhibitors; 1.2% of 390,000 active; DNA polymerase eta (Homo sapiens), Q9Y253; recombinant Pol eta, fluorescent DNA replication assay; also: % is scaled to controls: 0 for no effect and ±100 for the full control effect
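Fluorescent replication assay: 50 nM final substrate added after a 15 min room-temperature compound preincubation with 10 nM enzyme. Signal taken at 0 min and again at 10 min.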
Pol iota inh: qHTS for Inhibitors of Polymerase Iota | AID 588590, 2011 | DNA polymerase iota (Homo sapiens), Q9UNA4 | Pol iota fluorescent replication assay, 10 min | Potency, µM (titrated, usually from 115 µM), for inactives: at the top dose activity, negative = inhibition, most hits filed as inhibitors | 1% of 390,000 active
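Pol iota at 10 nM preincubated 15 min with compounds at room temperature; reaction started with fluorescent substrate, 50 nM final. Fluorescence read kinetically at 0 and 10 min; buffer-only wells as negative control.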
TDP1 inh: qHTS Assay for Inhibitors of Tyrosyl-DNA Phosphodiesterase (TDP1); Tyrosyl-DNA phosphodiesterase 1 (Homo sapiens), Q9NUW8; recombinant TDP1, AlphaScreen DNA substrate cleavage; Potency, µM (series often up to 130 µM), for inactives: at the highest dose activity change, negative = inhibition, usual class: inhibitors; 0.28% of 350,000 active; AID 485290, 2010; also: % is scaled to controls: 0 for no effect and ±100 for the full control effect; nearly all actives have a fitted effect of over 40% in size
Target sequence (Q9NUW8 whole entry, looked up): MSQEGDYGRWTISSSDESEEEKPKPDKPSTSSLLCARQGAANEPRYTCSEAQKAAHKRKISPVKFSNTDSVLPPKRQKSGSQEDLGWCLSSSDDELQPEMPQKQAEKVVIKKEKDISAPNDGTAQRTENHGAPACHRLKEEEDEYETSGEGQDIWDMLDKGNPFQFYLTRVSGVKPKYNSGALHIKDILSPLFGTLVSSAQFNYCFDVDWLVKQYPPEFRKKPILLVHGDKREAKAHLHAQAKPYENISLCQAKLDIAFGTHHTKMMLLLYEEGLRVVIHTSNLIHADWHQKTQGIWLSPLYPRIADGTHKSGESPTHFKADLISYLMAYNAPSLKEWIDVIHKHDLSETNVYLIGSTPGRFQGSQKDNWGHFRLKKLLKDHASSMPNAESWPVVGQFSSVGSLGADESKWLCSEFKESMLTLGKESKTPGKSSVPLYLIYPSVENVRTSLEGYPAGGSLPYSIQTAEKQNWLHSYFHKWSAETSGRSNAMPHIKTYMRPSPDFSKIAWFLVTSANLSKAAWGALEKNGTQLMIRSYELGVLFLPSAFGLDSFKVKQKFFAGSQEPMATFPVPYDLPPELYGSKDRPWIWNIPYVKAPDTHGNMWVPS
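Enzyme-compound mixtures sat 15 min at room temperature, followed by a 5 min reaction with 15 nM final substrate and 10 min with AlphaScreen beads. Recombinant human Tdp1 was used at 1 nM final.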
POLB inh: qHTS Assay for Inhibitors of DNA Polymerase Beta. P06746. Pol beta primer extension/strand displacement, fluorescence kinetic. Potency, µM (top dose mostly 114 µM), for inactives: at the top dose activity change, negative = inhibition, actives largely listed as inhibitors. 1.3% of 340,000 active. AID 485314, 2010; also: % is scaled to controls: 0 for no effect and ±100 for the full control effect
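Pol beta (10 nM) was preincubated with compound for 15 min at room temperature. The reaction was then started with 50 nM substrate and read immediately and after a further 10 min at room temperature.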
* marks the source's active call; other numbers are inactive results; u = inconclusive; x = not tested or not shown; [ ] = dose if it differs, or a comment. Calls follow the shape of the dose curve; as a rule, active = well fitted curve in the direction sought with a large enough effect; inconclusive = small, poorly fitted or top-dose-only effect, or another doubt; inactive = no such curve, though single readings can be large; an effect the other way counts as inactive or inconclusive. Potency is read from the fitted curve at half-maximal effect.

SMILES	Pol kappa inh	POLH inh	Pol iota inh	TDP1 inh	POLB inh
O=C(N/N=C/c1ccc([N+](=O)[O-])o1)c1ccccc1NS(=O)(=O)c1cccs1	-25%	56µM*	40µM*	2%	u
N[C@H](C(=O)N[C@@H]1C(=O)N2C(C(=O)O)=C(Cl)CS[C@@H]12)c1ccccc1	-8%[12 µM]	x	x	-13%[56.1 µM]	x
COCCn1c(N)c(C(=O)OCc2ccccc2)c2nc3ccccc3nc21	-13%	-8%	20µM*	-1%	12%
O=C(N/N=C/c1cc(Cl)ccc1O)c1ccc(Br)cc1	u	u	u	-14%	10µM*
CCCCn1c(SCC(=O)NCc2ccco2)nnc1-c1ccoc1C	35µM*	13µM*	u	x	u
COc1ccc(-c2nnc(Nc3nc4c(OC)cccc4s3)o2)c(OC)c1	-16%	u	u	11%	-21%
Cc1cc2oc(=O)c(CC(=O)O)c(C)c2c2occ(-c3ccccc3)c12	-16%	10%	-12%	4%	4%
C#CCOCCOCCOCCNc1nc(N2CCN(C(=O)CCCCCCCCCCNC(=O)[C@H](CCCCN)n3cc(C[C@@H](C)CC)nn3)CC2)nc(N2CCN(C(=O)CCCCCCCCCCNC(=O)[C@@H]([C@H](C)O)n3cc(C)nn3)CC2)n1	3%	79µM*	24%	10%	x
COc1ccc(-c2noc(-c3ccc(N4CCC(C)CC4)c([N+](=O)[O-])c3)n2)cc1OC	u	-6%	-18%	11%	79µM*
O=C(O[C@H]1CN2CCC1CC2)N1CCc2ccccc2[C@@H]1c1ccccc1	1%[19.4 µM]	x	x	x	x
COc1cccc(-c2nn(-c3ccccc3)cc2C(=O)OCC(=O)Nc2ncc(Cl)cc2Cl)c1	-23%	5%	-3%	0%	-5%[57.1 µM]
N#Cc1nc(-c2ccc(OCc3ccccc3Cl)cc2)oc1N1CCCCCC1	-13%	x	27%	6%	x
O=C(N/N=C/C=C/c1ccco1)c1ccccc1Cl	79µM*	-5%	u	4%	1%
O=c1c2c(nc3c(-c4ccc(Cl)cc4)c[nH]n13)CCC2	-9%	-17%	20%	10%	89µM*
O=C(c1cc(-c2ccccc2)on1)N1CCCc2ccccc21	-2%	-21%	32%	3%	-5%
O=c1cc(CSc2nnc(-c3cccs3)n2Cc2ccccc2)nc2sc3ccccc3n12	79µM*	u	13µM*	-5%	10µM*
N=C1/C(=C\c2ccc(OC(=O)c3ccco3)cc2)C(=O)N=C2SC=NN12	-15%	-1%	19%	-5%	44%
COCCN(C(=O)COC(=O)/C=C/c1ccc(C)o1)c1c(N)n(Cc2ccccc2)c(=O)[nH]c1=O	-7%	-11%	79µM*	4%	-6%
O=C1C2=C(C(=O)c3ccccc31)C1O[C@](c3ccsc3)(Cc3c1ccc1ccccc31)O2	x	x	x	x	3.2µM*
C=CCn1c(O)c(N=NC(=O)CNC(=O)/C=C/c2ccc(OC)cc2)c2ccccc21	-13%	10%	15%	1%	39%
Cc1c(C(=O)O)cccc1-c1ccc(/C=C2\SC(=O)NC2=O)o1	u	22µM*	u	-2%	7%
O=C(COc1c(Br)cc(Br)c2cccnc12)Nc1ccccc1F	-30%	u	-27%	5%	4.5µM*
CCOC(=O)c1ccccc1NS(=O)(=O)c1c(-c2ccc(C)cc2)csc1C(=O)OC	2%	-5%	10%	2%	-3%
O=C(N/N=C/c1cccc(Br)c1)c1ccc(Br)cc1	-21%	-5%	u	u	10µM*
CCc1nnc(N/N=C\c2ccc(OC(C)=O)c(OC)c2)n1N	-31%	1%	2µM*	x	-3%
SMILES	Pol kappa inh	POLH inh	Pol iota inh	TDP1 inh	POLB inh
O=C(NCCc1cn2ccccc2n1)c1cc(COc2ccc3ncccc3c2)on1	-23%	-10%	36%	3%	40µM*
CCN1CCN(c2oc(-c3ccc(COc4ccccc4C)o3)nc2C#N)CC1	-14%	-21%	21%	12%	-6%
COc1ccc(N2CC(NC(=O)COc3ccccc3)CC2=O)cc1OC (centres undefined)	-4%[60.1 µM]	-17%	u	0%	2%
CC1(C)S[C@@H]2C(C(=O)O)NC(=O)N2C1C(=O)O (some centres undefined)	-25%	x	-1%	x	x
O=C(Cc1cccs1)N/N=C/c1ccco1	-20%	u	-5%	-1%	-25%
Cc1cccc(NC(=O)NNC(=O)c2cc3ccccc3cc2O)c1C	u	-26%	50µM*	3%	35µM*
CCOc1cc(NC(=O)c2ccco2)c(OCC)cc1NC(=O)Cc1ccc(OC)c(OC)c1	-2%	9%	50µM*	-2%	-8%
Cc1ccc2nc(-c3ccc(-c4ccccn4)s3)cn2c1	-20%	-18%	u	x	40µM*
O=C(C[N+]12CCCc3cccc(c31)CCC2)c1ccc2ccccc2c1	-10%	x	95%	x	x
Cc1ccc(NC(=O)c2ccc(Br)cc2)c(C(=O)c2ccccc2)c1	-3%	15%	6%	-4%[12.3 µM]	0%
COC(=O)c1cc2oc(C)cc2n1Cc1cccc(Cl)c1	7%	-20%	24%	4%	13%
O=C(COC(=O)c1ccc(S(=O)(=O)N2CCCC2)cc1)NCc1ccco1	u	u	50µM*	-2%	u
CCOc1ccc2nc(Cl)c(C3CC(c4ccc(C)cc4)=NN3C(=O)CCCC(=O)O)cc2c1 (centres undefined)	-22%	u	18%	-4%	22µM*
Cc1ccc2c(Br)cc(Br)c(O)c2n1	-4%[19.4 µM]	x	x	6%	x
CC1Cc2cc(/C=C3/SC(=S)NC3=O)ccc2O1 (centres undefined)	-16%	9%	-5%	x	3%
O=C(c1ccc(COc2c(F)c(F)c(F)c(F)c2F)o1)N1CCN(Cc2ccc3c(c2)OCO3)CC1	u	u	u	-3%	45µM*
COc1ccc2c(c1)N(C)/C(=C/c1cccc[n+]1C)S2	-21%	-15%	u	x	40µM*
Cc1ccccc1NC(=O)c1c(C)oc2ccc(O)c(CN3CCN(C)CC3)c12	8%	1%	-19%	-7%	0%

Screening results: PubChem, National Center for Advancing Translational Sciences (NCATS)
